The source of these data is publication PMC7862700, “An all-to-all approach to the identification of sequence-specific readers for epigenetic DNA modifications on cytosine”.

Common to all, as to experiment: DAPPL (digital affinity profiling via proximity ligation, sequencing); 10 mM Tris-HCl pH 7.5, 50 mM NaCl, 1 mM DTT, 4% glycerol, room temperature, 30 min; GST-TFs on glutathione beads, 16-mer random dsDNA library, 0.1% formaldehyde crosslink after washing; high values mean tight binding
The target in one experiment is T1, FLI1 (Homo sapiens, UniProt Q01543 1-452).
T1 sequence: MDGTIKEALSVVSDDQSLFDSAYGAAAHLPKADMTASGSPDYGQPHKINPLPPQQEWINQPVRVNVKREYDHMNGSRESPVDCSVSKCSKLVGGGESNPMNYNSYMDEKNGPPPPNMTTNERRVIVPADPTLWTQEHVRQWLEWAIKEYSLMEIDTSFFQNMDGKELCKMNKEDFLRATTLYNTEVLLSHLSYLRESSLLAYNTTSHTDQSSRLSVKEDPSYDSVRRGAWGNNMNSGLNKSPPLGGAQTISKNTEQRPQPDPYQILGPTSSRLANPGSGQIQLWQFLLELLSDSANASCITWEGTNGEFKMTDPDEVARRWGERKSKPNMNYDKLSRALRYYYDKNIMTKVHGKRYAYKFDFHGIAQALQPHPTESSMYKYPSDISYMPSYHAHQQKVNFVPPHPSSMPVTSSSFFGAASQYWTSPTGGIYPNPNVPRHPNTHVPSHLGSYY
As to conditions: protein: recombinant; tags: N-terminal GST; dsDNA, one strand shown. In a few lines: (§1)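 Sequencing on an Illumina NextSeq500 followed washing, crosslinking with 0.1% formaldehyde, proximity ligation (BsaI/T4 ligase, 1 h, 37 °C) and PCR amplification of pools that had been incubated for 30 min at room temperature with 200 nmole of a random double-stranded 16-mer DNA library in Tris/NaCl/DTT/glycerol buffer. Each pool held DNA-barcoded human transcription factors, expressed in yeast as GST fusions and captured on glutathione beads, plus a tag-only sample. Binding signal is a hexamer's read frequency for a factor divided by its frequency in the tag-only sample.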

The next experiment has as its target T2, ELK1 (Homo sapiens, UniProt P19419 1-428).
T2 sequence: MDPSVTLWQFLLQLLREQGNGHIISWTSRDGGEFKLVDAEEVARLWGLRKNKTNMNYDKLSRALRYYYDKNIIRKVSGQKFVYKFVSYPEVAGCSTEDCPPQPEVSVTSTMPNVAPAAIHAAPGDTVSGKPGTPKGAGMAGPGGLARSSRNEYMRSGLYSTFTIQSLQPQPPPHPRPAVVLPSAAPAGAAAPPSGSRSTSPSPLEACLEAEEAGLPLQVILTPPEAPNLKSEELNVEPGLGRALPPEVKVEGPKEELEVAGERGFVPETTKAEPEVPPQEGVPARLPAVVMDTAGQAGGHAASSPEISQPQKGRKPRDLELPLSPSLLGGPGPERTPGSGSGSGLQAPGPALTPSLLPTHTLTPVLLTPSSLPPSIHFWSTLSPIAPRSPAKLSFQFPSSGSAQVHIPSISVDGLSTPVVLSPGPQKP
The conditions noted are these: protein: recombinant; tags: N-terminal GST; dsDNA, one strand shown. In a few lines:
as §1

The target of another experiment is T3, GABPA (Homo sapiens, UniProt Q06546 1-454).
T3 sequence: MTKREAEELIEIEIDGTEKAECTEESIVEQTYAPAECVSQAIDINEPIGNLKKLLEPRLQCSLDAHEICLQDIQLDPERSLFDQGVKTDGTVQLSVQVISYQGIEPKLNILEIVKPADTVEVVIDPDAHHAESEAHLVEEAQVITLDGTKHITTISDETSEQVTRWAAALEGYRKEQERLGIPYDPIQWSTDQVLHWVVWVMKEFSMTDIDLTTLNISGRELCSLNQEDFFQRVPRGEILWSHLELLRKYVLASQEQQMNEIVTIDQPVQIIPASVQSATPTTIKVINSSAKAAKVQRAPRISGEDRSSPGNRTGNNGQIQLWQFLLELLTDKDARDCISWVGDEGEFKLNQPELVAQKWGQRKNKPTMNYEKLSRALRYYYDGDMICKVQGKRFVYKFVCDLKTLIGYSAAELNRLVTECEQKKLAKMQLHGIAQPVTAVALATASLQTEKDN
The conditions noted are these: protein: recombinant; tags: N-terminal GST; dsDNA, one strand shown. In a few lines: as §1

A further experiment has as its target T4, ERG (Homo sapiens, UniProt P11308 1-479).
T4 sequence: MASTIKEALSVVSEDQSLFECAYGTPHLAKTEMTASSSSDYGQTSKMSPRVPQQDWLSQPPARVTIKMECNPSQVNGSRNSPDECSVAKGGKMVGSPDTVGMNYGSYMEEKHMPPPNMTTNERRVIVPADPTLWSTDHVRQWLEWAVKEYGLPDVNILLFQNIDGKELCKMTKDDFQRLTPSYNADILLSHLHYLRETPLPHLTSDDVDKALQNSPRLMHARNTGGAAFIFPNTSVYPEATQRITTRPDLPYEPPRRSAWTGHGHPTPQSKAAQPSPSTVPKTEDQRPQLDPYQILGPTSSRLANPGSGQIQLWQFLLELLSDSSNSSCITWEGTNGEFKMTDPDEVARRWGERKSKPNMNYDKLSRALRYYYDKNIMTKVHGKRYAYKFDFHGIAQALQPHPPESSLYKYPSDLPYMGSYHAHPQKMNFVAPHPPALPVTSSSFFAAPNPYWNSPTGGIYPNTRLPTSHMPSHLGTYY
The conditions noted are these: protein: recombinant; tags: N-terminal GST; dsDNA, one strand shown. In a few lines:
as §1

The next experiment has as its target ELF1 (Homo sapiens, UniProt P32519 1-619). As to conditions: protein: recombinant; tags: N-terminal GST; dsDNA, one strand shown. The method in brief:
as §1

The next experiment deals with T5, EHF (Homo sapiens, UniProt Q9NZC4 1-300).
T5 sequence: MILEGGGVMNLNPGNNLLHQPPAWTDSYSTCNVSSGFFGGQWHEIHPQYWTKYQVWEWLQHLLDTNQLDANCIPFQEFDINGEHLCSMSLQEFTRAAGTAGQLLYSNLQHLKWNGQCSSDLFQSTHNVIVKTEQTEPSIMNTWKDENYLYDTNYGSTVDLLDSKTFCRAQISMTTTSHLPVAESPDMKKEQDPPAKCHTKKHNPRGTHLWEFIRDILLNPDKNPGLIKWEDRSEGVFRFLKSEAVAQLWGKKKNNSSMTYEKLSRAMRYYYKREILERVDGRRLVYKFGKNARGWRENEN
The conditions noted are these: protein: recombinant; tags: N-terminal GST; dsDNA, one strand shown. The method in brief:
as §1

A further experiment deals with SPI1 (Homo sapiens, UniProt P17947 1-270). The conditions noted are these: protein: recombinant; tags: N-terminal GST; dsDNA, one strand shown. In a few lines:
as §1

A further experiment has as its target SPIB (Homo sapiens, UniProt Q01892 1-262). As to conditions: protein: recombinant; tags: N-terminal GST; dsDNA, one strand shown. The method in brief:
as §1

Another experiment concerns the target T6, ELK3 (Homo sapiens, UniProt P41970 1-407).
T6 sequence: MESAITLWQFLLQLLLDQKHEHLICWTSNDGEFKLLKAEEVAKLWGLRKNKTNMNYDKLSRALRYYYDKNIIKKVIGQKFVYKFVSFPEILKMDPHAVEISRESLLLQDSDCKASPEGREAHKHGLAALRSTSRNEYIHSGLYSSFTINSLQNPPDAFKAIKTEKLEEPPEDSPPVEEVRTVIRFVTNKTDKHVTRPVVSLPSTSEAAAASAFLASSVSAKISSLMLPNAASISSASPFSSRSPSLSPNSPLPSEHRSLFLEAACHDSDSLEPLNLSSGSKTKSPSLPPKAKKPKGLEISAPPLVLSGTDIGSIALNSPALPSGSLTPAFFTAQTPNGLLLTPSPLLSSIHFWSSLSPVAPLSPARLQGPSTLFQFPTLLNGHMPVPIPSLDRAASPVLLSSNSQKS
The conditions noted are these: protein: recombinant; tags: N-terminal GST; dsDNA, one strand shown. The method in brief:
as §1

For a further experiment, the target named is T7, FEV (Homo sapiens, UniProt Q99581 1-238).
T7 sequence: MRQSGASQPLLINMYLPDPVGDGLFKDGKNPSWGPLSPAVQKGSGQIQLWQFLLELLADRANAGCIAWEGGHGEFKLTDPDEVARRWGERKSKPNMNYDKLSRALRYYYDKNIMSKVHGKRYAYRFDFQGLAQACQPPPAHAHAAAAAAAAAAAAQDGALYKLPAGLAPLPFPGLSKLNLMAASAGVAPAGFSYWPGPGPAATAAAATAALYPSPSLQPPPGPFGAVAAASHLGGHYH
The conditions noted are these: protein: recombinant; tags: N-terminal GST; dsDNA, one strand shown. The method in brief: as §1

The target in the next experiment is ETV5 (Homo sapiens, UniProt P41161 1-510). The conditions noted are these: protein: recombinant; tags: N-terminal GST; dsDNA, one strand shown. In a few lines: as §1
Sequence of ETV5 (P41161 whole entry): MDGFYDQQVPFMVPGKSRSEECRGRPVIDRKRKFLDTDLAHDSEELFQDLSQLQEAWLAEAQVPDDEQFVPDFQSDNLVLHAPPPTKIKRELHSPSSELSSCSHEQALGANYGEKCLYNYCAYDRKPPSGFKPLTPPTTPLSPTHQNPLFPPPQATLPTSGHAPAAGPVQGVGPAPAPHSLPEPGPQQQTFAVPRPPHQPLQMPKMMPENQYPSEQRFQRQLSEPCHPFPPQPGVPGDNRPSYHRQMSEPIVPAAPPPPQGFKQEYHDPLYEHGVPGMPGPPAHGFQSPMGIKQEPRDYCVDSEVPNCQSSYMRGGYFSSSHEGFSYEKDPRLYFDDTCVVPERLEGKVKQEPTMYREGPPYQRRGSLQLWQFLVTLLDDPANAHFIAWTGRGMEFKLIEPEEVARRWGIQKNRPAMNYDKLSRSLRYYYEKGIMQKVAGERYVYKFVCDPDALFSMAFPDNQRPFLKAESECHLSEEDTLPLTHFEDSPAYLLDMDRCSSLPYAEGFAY
The target of the next experiment is HSF1 (Homo sapiens, UniProt Q00613 1-529). The conditions noted are these: protein: recombinant; tags: N-terminal GST; chain copies: 3; dsDNA, one strand shown. In a few lines: as §1
Sequence of HSF1 (Q00613 whole entry): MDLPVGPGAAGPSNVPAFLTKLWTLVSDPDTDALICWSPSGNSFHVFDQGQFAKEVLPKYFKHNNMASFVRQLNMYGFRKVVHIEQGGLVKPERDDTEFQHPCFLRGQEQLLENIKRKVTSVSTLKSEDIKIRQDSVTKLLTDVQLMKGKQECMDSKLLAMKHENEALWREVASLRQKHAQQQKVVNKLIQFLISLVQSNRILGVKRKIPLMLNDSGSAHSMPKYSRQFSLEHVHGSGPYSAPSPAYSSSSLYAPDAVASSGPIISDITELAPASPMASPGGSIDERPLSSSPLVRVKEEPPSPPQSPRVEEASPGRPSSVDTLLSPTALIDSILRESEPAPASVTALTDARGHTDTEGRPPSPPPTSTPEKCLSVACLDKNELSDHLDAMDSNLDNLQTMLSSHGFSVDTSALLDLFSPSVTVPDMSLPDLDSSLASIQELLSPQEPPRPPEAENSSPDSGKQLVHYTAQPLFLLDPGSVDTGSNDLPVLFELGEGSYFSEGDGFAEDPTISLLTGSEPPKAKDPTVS
The target of the next experiment is T8, SPIC (Homo sapiens, UniProt Q8N5J4 1-248).
T8 sequence: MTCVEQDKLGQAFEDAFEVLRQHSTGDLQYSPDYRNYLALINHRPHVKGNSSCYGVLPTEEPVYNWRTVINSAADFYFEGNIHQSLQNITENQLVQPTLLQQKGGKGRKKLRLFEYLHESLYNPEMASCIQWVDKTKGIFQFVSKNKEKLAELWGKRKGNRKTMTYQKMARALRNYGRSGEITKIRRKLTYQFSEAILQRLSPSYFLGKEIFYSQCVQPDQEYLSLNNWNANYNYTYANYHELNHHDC
As to conditions: protein: recombinant; tags: N-terminal GST; dsDNA, one strand shown. The method in brief: as §1

The target in another experiment is ELF4 (Homo sapiens, UniProt Q99607 1-663). As to conditions: protein: recombinant; tags: N-terminal GST; dsDNA, one strand shown. In a few lines:
as §1

Another experiment has as its target T9, ELK4 (Homo sapiens, UniProt P28324-2 1-405).
T9 sequence: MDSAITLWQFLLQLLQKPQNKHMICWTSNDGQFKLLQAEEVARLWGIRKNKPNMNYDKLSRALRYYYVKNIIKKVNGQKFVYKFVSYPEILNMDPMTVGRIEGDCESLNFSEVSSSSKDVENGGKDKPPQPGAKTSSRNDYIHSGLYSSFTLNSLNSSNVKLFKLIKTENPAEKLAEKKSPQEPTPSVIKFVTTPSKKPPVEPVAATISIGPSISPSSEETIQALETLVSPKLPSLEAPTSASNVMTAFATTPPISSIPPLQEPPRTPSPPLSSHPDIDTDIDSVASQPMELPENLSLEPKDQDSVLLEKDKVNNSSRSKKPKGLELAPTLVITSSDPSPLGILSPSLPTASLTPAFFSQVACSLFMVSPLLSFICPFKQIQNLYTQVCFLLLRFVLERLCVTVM
As to conditions: protein: recombinant; tags: N-terminal GST; dsDNA, one strand shown. In a few lines: as §1

Another experiment concerns the target T10, ETV2 (Homo sapiens, UniProt O00321 1-342).
T10 sequence: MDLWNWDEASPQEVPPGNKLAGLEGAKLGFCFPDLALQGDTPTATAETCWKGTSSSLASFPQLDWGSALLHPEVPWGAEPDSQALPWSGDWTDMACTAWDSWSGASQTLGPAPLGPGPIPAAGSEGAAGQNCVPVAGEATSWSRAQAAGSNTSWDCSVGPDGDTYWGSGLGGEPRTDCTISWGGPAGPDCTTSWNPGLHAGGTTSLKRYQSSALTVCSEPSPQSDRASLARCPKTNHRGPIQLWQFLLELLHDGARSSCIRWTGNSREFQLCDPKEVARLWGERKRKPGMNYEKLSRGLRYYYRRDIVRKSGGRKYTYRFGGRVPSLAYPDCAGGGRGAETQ
As to conditions: protein: recombinant; tags: N-terminal GST; dsDNA, one strand shown. The method in brief: as §1

A further experiment deals with CRX (Homo sapiens, UniProt O43186 1-299). The conditions noted are these: protein: recombinant; tags: N-terminal GST; dsDNA, one strand shown. The method in brief:
as §1

Another experiment addresses ETV1 (Homo sapiens, UniProt P50549 1-477). The conditions noted are these: protein: recombinant; tags: N-terminal GST; dsDNA, one strand shown. The method in brief:
as §1

Sequence of SPIB (Q01892 whole entry): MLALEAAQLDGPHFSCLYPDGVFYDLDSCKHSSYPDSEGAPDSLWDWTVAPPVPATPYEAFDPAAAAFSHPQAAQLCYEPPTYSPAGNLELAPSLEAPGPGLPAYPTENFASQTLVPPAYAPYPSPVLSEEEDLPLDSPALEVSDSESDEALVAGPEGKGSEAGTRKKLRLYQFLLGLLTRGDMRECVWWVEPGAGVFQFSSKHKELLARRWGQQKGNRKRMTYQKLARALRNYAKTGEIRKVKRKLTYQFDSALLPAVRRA
Sequence of ELF4 (Q99607 whole entry): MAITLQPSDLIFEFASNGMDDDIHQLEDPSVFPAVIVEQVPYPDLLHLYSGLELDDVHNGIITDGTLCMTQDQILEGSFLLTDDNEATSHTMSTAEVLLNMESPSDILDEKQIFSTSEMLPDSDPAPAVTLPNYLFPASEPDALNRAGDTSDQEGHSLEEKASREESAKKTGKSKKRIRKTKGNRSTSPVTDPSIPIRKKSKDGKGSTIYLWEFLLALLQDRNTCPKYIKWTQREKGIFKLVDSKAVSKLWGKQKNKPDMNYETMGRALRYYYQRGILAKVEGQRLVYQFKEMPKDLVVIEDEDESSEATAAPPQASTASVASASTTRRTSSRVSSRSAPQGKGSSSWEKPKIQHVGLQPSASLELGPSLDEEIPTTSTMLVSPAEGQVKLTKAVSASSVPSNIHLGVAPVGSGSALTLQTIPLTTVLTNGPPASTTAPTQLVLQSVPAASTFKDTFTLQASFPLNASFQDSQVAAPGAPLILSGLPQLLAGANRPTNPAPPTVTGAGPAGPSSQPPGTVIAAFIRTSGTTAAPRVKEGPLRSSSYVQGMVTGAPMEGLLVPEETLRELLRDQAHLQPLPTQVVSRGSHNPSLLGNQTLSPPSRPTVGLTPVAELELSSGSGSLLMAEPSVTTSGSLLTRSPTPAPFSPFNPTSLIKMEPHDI
Sequence of CRX (O43186 whole entry): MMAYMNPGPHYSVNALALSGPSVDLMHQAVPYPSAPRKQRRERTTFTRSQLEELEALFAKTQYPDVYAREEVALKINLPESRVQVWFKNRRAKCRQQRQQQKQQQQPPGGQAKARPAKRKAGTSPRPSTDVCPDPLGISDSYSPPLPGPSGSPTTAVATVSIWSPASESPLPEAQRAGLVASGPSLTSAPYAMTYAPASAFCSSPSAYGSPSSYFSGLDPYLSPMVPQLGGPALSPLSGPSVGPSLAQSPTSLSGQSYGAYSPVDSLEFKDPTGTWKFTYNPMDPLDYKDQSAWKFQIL
Sequence of ETV1 (P50549 whole entry): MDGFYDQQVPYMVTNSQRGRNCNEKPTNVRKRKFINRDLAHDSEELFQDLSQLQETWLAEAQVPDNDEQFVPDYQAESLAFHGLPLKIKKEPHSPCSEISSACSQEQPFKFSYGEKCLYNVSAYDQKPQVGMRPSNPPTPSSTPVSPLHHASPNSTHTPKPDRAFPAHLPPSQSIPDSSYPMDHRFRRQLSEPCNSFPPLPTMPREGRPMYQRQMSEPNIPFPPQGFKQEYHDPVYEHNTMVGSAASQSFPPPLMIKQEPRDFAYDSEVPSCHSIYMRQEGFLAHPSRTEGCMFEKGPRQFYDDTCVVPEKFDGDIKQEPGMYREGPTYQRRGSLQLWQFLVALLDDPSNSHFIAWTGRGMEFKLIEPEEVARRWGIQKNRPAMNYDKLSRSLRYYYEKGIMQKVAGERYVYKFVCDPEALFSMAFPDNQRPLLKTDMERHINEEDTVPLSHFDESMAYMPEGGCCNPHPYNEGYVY
Sequence of ELF1 (P32519 whole entry): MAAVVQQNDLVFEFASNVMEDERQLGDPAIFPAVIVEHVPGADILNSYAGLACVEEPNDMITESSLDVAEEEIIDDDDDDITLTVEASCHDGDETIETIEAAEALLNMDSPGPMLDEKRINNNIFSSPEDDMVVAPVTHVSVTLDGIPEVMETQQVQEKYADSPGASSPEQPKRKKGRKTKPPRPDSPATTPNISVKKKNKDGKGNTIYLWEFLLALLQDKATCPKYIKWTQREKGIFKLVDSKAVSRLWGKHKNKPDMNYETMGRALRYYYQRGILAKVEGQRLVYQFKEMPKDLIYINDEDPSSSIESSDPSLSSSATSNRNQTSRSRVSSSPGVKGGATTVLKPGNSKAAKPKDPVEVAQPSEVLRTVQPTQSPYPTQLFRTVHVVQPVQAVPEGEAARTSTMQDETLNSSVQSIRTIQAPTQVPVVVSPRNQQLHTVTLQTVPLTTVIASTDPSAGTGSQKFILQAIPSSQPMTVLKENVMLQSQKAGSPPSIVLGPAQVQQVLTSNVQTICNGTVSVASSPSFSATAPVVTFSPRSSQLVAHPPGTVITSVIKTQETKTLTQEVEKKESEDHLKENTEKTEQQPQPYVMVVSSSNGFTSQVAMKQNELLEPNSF

As for AAGCAC, the binding signal with FLI1 was 1.14 fold enrichment (6-mer frequency, TF over GST control); with ELK1, 1.14 fold enrichment (6-mer frequency, TF over GST control); in the experiment with GABPA, 1.15 fold enrichment (6-mer frequency, TF over GST control); with ERG, 1.19 fold enrichment (6-mer frequency, TF over GST control); in the experiment with ELF1, 1.18 fold enrichment (6-mer frequency, TF over GST control); with EHF, 1.07 fold enrichment (6-mer frequency, TF over GST control). For the same sequence, the binding signal is 1.18 fold enrichment (6-mer frequency, TF over GST control) with SPI1; 1.18 fold enrichment (6-mer frequency, TF over GST control) with SPIB; 1.31 fold enrichment (6-mer frequency, TF over GST control) with ELK3; 1.23 fold enrichment (6-mer frequency, TF over GST control) with FEV; 1.12 fold enrichment (6-mer frequency, TF over GST control) in the experiment with ETV5; 1.04 fold enrichment (6-mer frequency, TF over GST control) with HSF1. In addition, the binding signal in the experiment with SPIC is 1.09 fold enrichment (6-mer frequency, TF over GST control); with ELF4 it was 1.2 fold enrichment (6-mer frequency, TF over GST control); with ELK4, 1.12 fold enrichment (6-mer frequency, TF over GST control); with ETV2 it was 1.22 fold enrichment (6-mer frequency, TF over GST control); in the experiment with CRX it was 1.09 fold enrichment (6-mer frequency, TF over GST control); with ETV1 it was 1.14 fold enrichment (6-mer frequency, TF over GST control).
